Screens: PubChem, National Center for Advancing Translational Sciences (NCATS)
HEK293 viab – reduces viability of HEK-293 SNCA reporter cells; HEK-293-SNCA-luc viability, GF-AFC fluorescence, 24 h; Potency, µM (highest dose often 57.1 µM), most hits filed as cytotoxic; 150,000 tested, 0.12% active; note: nearly all actives have a fitted effect of over 30% in size
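Cytotoxicity counterscreen: after 24 h compound treatment of genome-edited SNCA-luciferase HEK-293 cells, live-cell protease substrate GF-AFC read by fluorescence after 30 min; activity scaled between DMSO (0%) and medium-only (-100%), curves Hill-fitted.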
SNCA expr inh – SNCA gene expression inhibition | HEK-293 SNCA-luciferase knock-in, luminescence, 24 h | Potency, µM (doses to about 57.2 µM), usual class: inhibitors | 140,000 tested, 0.17% active; note: nearly all actives have a fitted effect of over 45% in size
KDM5B inh – blocks human KDM5B histone demethylase activity; Q9UGL1; KDM5B demethylase, FDH-coupled NADH fluorescence (FDH is formaldehyde dehydrogenase); Potency, µM (highest dose often 57.7 µM), usual class: inhibitors; 220,000 tested, 2.6% active; AID 1347165; note: nearly all actives have a fitted effect of over 70% in size
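Inhibition is measured as reduced NADH fluorescence generation from FDH coupling to formaldehyde release. Truncated KDM5BΔAP at 200 nM final acts on H3K4me3 peptide (12.5 µM in substrate mix) in pH 7.5 HEPES buffer with Tween-20, 30 min, room temperature.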
IP6K1 inhibitor – blocks human inositol hexakisphosphate kinase 1; 140,000 tested, 0.81% active; AID 1645851; activity change, % (series mostly up to about 58 µM); IP6K1 kinase, ADP-Glo luminescence, 2 h; hits give low values; Q92551; in the data active = activity change below about -25%
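ADP-Glo luminescence measures ADP made by human IP6K1 during a 2 h RT reaction with ATP/IP6 (mix at 1.3 mM/130 uM); top library doses 57.5 and 19.1 uM final.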
IP6K1 conf – human IP6K1 inhibition, confirmatory; shares compounds with IP6K1 inhibitor; 1,200 tested, 13% active; Potency, µM (titrated, usually from 49 µM), usual class: inhibitors; AID 1645852; recombinant IP6K1 kinase, ADP-Glo luminescence, 2 h; note: nearly all actives have a fitted effect of over 65% in size
Each line names hits and unclear results; the compound was inactive in the other large screens (follow-up assays come after a bar, where shown). Most compounds without a hit are left out; they make up all but 3% or so of the library. Unless noted, calls come from the whole dose curve; as a rule, active = well fitted curve in the direction sought with a large enough effect; inconclusive = small, poorly fitted or top-dose-only effect, or another doubt; inactive = no such curve, though single readings can be large; an effect the other way counts as inactive or inconclusive.

O=C(NCCn1ccn2nc(-c3ccc(F)cc3)cc2c1=O)c1n[nH]c2c1CCCC2	KDM5B inh inconclusive
Cc1ccc(/C=C(/SCC(=O)O)c2nc3ccccc3s2)cc1C	none (no result: HEK293 viab, SNCA expr inh, IP6K1 inhibitor)
COC[C@@H]1[C@H](C(=O)Nc2ccc(OC)nc2)CCC(=O)N1C	KDM5B inh inconclusive
CCCCN(CC)C(=O)Cn1c(=O)n(-c2ccc(OCC)cc2)c(=O)c2c3c(sc21)CCC3	IP6K1 inhibitor -33.4 | IP6K1 conf inactive
COc1cccc(NC(=O)C2CCCN(S(=O)(=O)c3ccc4[nH]c(=O)ccc4c3)C2)c1 (stereo not given)	IP6K1 inhibitor -33 | IP6K1 conf inactive
CCCNC(=O)Nc1ccc(-c2noc(-c3ccco3)n2)cc1	none (no result: HEK293 viab, SNCA expr inh, IP6K1 inhibitor)
COc1ccc(-c2cc3c(cn2)CN(Cc2cccnc2)CCN3)cc1OC	KDM5B inh inconclusive
CCC(C(=O)NCc1ccccc1OC)n1nc(C)n2c(cc3sccc32)c1=O (stereo not given)	IP6K1 inhibitor -84.8 | IP6K1 conf inactive
Cc1ccc2c(CNCc3cccc(Cl)c3)c(C(=O)O)n(Cc3ccc(F)cc3Cl)c2c1	IP6K1 inhibitor -27 | IP6K1 conf inactive
CC(=O)N1CCCC(c2nn(-c3ccccn3)c(=O)[nH]2)C1 (stereo not given)	IP6K1 inhibitor -25.3 (no result: KDM5B inh) | IP6K1 conf inactive
COc1ccccc1OC1(C(=O)O)CCN(Cc2cnn(C)c2C)CC1	HEK293 viab inconclusive, KDM5B inh inconclusive, IP6K1 inhibitor -28.9 | IP6K1 conf inactive
CN1C(=O)N[C@@H](Cc2c[nH]c3c(Cl)cccc23)C1=O	none (no result: SNCA expr inh, KDM5B inh)
Cc1[nH]cnc1CN1CCCC(C(=O)Nc2ccc(-c3cccc(F)c3)cc2)C1 (stereo not given)	none
CC(=O)N1CC(CO)C2(CCN(C(=O)c3cccc(C#N)c3)CC2)C1 (stereo not given)	none
O=C(NCC1(O)CCCNCC1)c1ccc(-n2cnnc2)cc1 (stereo not given)	none
Cn1nc(C2CCCN(C(=O)Nc3ccc4c(c3)OCCO4)C2)n(C2CCCC2)c1=O (stereo not given)	none
Cc1cc(NC(=O)Cn2c(=O)nc(-c3ccccc3F)c3cc(Cl)ccc32)ccc1Br	IP6K1 inhibitor -25.4 | IP6K1 conf inactive
CCc1ccc2nc(NC(=O)Cn3nc(C)c4ccccc4c3=O)sc2c1	none (no result: HEK293 viab, SNCA expr inh, IP6K1 inhibitor)
O=C(c1cccc(Cl)c1)N1CCN(c2ccc3nnc(C4CC4)n3n2)CC1	none (no result: HEK293 viab, SNCA expr inh, KDM5B inh)
CCc1nc2nc(C)cc(Nc3cccc(C)c3C)n2n1	IP6K1 inhibitor -32.7 | IP6K1 conf inconclusive
O=C1c2ccccc2C(=O)c2c1ccc(O)c2O	IP6K1 inhibitor -27 (no result: KDM5B inh) | IP6K1 conf 3.7µM
COCCOc1cc(-c2noc([C@@H]3CCCN3Cc3ccc(C(=O)O)cc3)n2)ccn1	KDM5B inh inconclusive
COc1ccc(NS(=O)(=O)c2cc(-c3onc(C)c3C)ccc2C)c(OC)c1	KDM5B inh inconclusive
COc1ccc(CC(=O)N2CCC(N3C(=O)c4c(c(C)nn4-c4ccccc4)C3C)C2)cc1 (stereo not given)	none (no result: HEK293 viab, SNCA expr inh, KDM5B inh)
NC(=O)CSc1oc(-c2ccco2)nc1S(=O)(=O)c1ccc(Br)cc1	KDM5B inh inconclusive, IP6K1 inhibitor -33.0 | IP6K1 conf inconclusive
CN1C(=O)NC(Cc2c[nH]c3c(Cl)cccc23)C1=O (stereo not given)	none (no result: HEK293 viab, SNCA expr inh, KDM5B inh, IP6K1 inhibitor) | IP6K1 conf inactive
Cc1ccc(C(=O)NCCN2CCCC2)cc1	none (no result: HEK293 viab, SNCA expr inh, IP6K1 inhibitor)
COc1ccc2nc3n(c2c1)[C@@H](CNCc1ccc(C(F)(F)F)cc1)COC3	KDM5B inh inconclusive
O=C(Nc1ccccc1)NC1CCN(Cc2cccc(-c3cccs3)c2)CC1	SNCA expr inh inconclusive (no result: KDM5B inh)
O=C(Nc1cccnc1)c1cc(-c2ccccc2F)cc2c1OCCN2Cc1cccnc1	HEK293 viab inconclusive, SNCA expr inh inconclusive, KDM5B inh 35µM, IP6K1 inhibitor -49 | IP6K1 conf inconclusive
Cc1ccc(-c2n[nH]c3c2C(c2ccccc2Cl)N(c2ccc(C(=O)O)cc2)C3=O)cc1 (stereo not given)	SNCA expr inh inconclusive, IP6K1 inhibitor -29 | IP6K1 conf inactive
CCCN(CCC)CCCNC(=O)Cn1cnc2sc(C)c(S(=O)(=O)N3CCCCC3)c2c1=O	IP6K1 inhibitor -27 | IP6K1 conf inactive
CN(Cc1ccccc1)C(=O)c1ccc(S(=O)(=O)Nc2ccccc2)cc1	none (no result: HEK293 viab, SNCA expr inh, KDM5B inh, IP6K1 inhibitor) | IP6K1 conf inactive
COc1ccc2[nH]c(=O)c(CCC(=O)N3CCCC3)cc2c1	KDM5B inh inconclusive
O=C(NCc1ccccc1F)c1ccc2oc(-c3ccccn3)nc2c1	none (no result: KDM5B inh)
O=C(NCCc1ccccn1)c1ccnc(-c2nnc3ccc(Nc4ccccc4)nn23)c1	KDM5B inh inconclusive, IP6K1 inhibitor -36.9 | IP6K1 conf inconclusive
COc1ccc(-c2csc(=Nc3ccccc3)n2CCO)cc1F	KDM5B inh inconclusive, IP6K1 inhibitor -31.4 | IP6K1 conf inconclusive
Cc1ccc(-c2nnc3ccc(Nc4cccc(N(C)C)c4)nn23)nc1	KDM5B inh inconclusive, IP6K1 inhibitor -25 | IP6K1 conf inactive
COc1ccc(S(=O)(=O)N2CCC(C(=O)Nc3cc(C(F)(F)F)ccc3Cl)CC2)cc1	HEK293 viab inconclusive, SNCA expr inh inconclusive, IP6K1 inhibitor -43 | IP6K1 conf inactive
C=CCOc1c(OC)ccc2c1CN(C1CCCC1)C(=O)CCN2CC(O)COc1ccc(OC)cc1 (stereo not given)	none (no result: HEK293 viab, SNCA expr inh, KDM5B inh)
Cc1noc2c(-c3ccc(CO)cc3)cc(-c3cccs3)nc12	KDM5B inh inconclusive
O=C(Cc1ccccc1)NCC1CN(Cc2ccc3[nH]ccc3c2)CC12CN(c1ccccc1)C2 (stereo not given)	KDM5B inh inconclusive
COc1ccc(OC)c(CNS(=O)(=O)c2cc(-c3onc(C)c3C)ccc2C)c1	IP6K1 inhibitor -46 | IP6K1 conf inactive
CCn1nc(C)c(CCNC(=O)C2CCC(=O)N(C3CCCC3)C2)c1C (stereo not given)	IP6K1 inhibitor -25 | IP6K1 conf inactive
O=C(Cc1[nH]nc2ccccc12)N[C@H](c1ccc2c(c1)CCO2)C1CC(O)C1 (stereo not given in full)	IP6K1 inhibitor -36 | IP6K1 conf inactive
O=C(NC1CCc2nn(CC3CC3)c(=O)n2CC1)c1cc2ccccc2[nH]1 (stereo not given)	KDM5B inh inconclusive
Cc1cc(CNC(=O)C(C)Cn2nc(C)nc2C)c2[nH]c(-c3ccccc3)c(C)c2c1 (stereo not given)	none
O=C(NCc1ccc(F)cc1)c1nc(-c2ccc(Cl)cc2Cl)c2ccccn12	KDM5B inh inconclusive
C[C@@H]1CN(c2cc(C3CC(O)C3)ncn2)C[C@H](C)O1 (stereo not given in full)	IP6K1 inhibitor -31 | IP6K1 conf inactive
CCC(C)(C)C(=O)NCc1cc2c(nc1OC)CN(C1CCCC1)C2=O	IP6K1 inhibitor -30.0 | IP6K1 conf inactive
COc1cc(O)c2c(c1)/C=C/C[C@H](O)[C@H](O)C(=O)/C=C\C[C@H](C)OC2=O	HEK293 viab 24µM, IP6K1 inhibitor -30 (no result: SNCA expr inh, KDM5B inh) | IP6K1 conf inconclusive
CCc1nn(CC(=O)N2CCN(c3cccc(C)c3C)CC2)c(=O)c2cc3sccc3n12	IP6K1 inhibitor -28.9 | IP6K1 conf inactive
